Data: the supplement of paper PMC11732987, “Enantioselective OTUD7B fragment discovery through chemoproteomics screening and high-throughput optimisation” (Communications Chemistry, 2025)

Assays:
Assay in all cases: log2 ratio of Biotin-Ahx-Ub-VS probe labelling (fragment/DMSO); higher = less target engagement (more negative = stronger competition), active = hit call of the paper (q ≤ 0.05, log2 ratio ≤ -1)
Settings in all cases: compound concentration: 200 uM; treatment time: 3 h
USP19 = molecular target: T1, USP19 (UniProt O94966)
T1 sequence (whole entry): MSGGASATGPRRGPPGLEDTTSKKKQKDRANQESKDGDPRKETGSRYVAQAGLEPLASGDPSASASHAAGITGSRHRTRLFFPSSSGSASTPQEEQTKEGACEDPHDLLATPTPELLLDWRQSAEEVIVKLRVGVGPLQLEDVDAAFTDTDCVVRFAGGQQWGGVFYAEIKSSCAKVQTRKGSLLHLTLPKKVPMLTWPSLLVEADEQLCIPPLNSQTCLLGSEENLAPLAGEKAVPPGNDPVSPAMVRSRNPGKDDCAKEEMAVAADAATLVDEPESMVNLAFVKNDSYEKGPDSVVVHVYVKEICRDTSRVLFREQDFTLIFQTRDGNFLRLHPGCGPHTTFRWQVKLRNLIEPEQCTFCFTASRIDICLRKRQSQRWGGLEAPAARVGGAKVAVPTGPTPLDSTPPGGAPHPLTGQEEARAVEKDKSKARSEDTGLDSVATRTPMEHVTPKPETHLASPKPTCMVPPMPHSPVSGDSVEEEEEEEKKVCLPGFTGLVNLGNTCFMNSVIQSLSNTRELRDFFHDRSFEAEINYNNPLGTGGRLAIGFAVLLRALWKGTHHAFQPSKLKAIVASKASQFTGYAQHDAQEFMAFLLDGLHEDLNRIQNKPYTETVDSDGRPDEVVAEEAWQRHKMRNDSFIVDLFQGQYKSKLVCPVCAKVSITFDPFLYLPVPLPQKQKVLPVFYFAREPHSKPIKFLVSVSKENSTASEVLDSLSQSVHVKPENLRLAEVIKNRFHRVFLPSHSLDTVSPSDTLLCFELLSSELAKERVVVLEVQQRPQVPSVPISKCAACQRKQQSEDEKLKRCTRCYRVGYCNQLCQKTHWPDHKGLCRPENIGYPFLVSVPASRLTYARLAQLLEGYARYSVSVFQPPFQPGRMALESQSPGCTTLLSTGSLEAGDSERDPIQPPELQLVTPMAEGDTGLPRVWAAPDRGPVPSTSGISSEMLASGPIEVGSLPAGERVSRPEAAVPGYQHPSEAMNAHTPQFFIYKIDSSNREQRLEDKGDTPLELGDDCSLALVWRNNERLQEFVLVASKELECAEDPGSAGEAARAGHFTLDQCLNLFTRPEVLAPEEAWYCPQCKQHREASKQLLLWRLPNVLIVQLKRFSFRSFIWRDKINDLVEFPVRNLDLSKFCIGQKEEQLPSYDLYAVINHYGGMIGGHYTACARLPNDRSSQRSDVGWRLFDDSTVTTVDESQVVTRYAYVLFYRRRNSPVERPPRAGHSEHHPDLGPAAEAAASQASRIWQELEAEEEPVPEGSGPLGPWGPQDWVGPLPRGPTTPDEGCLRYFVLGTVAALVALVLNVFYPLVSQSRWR
Procedure, shortened: (§1)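 The table lists average log2 ratios of fragment over vehicle, from an unpaired t-test on global-median-normalised Spectronaut label-free quantities. Proteins with ≥2 unique peptides were used. Samples were HEK293T lysate (495 µg) treated in triplicate with fragment at 200 µM or vehicle for 3 h, then with Biotin-Ahx-Ub-VS (0.5 µM final) for 1 h, with labelled DUBs NeutrAvidin-enriched and run by diaPASEF LC-MS/MS.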

USP22 = molecular target: T2, USP22 (UniProt Q9UPT9)
T2 sequence (whole entry): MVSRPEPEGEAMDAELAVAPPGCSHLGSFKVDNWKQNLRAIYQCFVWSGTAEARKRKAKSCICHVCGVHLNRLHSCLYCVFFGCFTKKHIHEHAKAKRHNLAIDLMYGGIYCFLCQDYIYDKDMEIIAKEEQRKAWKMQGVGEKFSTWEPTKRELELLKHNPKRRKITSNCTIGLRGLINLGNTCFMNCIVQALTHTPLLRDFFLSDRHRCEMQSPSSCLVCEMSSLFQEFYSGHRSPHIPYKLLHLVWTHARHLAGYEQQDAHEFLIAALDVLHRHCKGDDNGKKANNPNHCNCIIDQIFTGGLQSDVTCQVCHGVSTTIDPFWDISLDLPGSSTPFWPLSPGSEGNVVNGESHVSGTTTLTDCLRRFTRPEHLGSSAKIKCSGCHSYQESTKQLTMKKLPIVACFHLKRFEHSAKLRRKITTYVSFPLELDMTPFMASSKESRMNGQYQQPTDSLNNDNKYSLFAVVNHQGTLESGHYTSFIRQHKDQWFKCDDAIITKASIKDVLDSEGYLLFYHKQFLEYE
Procedure, shortened: as §1

USP24 = USP24 (UniProt Q9UPU5)
Procedure, shortened: as §1

USP25 = molecular target: T3, USP25 (UniProt Q9UHP3)
T3 sequence (whole entry): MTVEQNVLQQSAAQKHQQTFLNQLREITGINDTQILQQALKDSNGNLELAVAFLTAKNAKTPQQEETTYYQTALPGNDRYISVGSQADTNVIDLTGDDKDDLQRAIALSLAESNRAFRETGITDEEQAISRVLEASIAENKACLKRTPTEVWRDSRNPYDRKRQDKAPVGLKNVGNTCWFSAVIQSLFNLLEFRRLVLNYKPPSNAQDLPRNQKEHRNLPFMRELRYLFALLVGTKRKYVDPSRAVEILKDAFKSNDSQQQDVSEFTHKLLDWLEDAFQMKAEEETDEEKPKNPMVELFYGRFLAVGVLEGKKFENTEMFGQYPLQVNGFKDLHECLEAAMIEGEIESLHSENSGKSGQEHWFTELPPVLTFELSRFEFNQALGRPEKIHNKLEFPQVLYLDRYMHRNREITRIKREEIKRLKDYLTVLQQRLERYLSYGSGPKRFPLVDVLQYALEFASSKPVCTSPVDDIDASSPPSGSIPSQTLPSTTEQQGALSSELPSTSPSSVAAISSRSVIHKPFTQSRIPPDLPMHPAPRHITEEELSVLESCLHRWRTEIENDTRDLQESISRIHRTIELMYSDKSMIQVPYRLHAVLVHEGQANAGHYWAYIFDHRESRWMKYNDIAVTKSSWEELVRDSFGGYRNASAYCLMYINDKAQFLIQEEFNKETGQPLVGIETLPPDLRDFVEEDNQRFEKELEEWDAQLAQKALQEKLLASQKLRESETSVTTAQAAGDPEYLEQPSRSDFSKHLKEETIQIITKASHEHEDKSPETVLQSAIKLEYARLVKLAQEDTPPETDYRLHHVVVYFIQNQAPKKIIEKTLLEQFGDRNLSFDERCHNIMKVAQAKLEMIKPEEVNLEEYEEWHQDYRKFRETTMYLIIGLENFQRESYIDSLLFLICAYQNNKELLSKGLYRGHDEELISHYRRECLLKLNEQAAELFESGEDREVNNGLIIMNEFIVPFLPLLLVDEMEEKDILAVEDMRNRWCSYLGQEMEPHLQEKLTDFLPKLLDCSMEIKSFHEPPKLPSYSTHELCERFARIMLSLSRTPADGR
Procedure, shortened: as §1

USP28 = molecular target: T4, USP28 (UniProt Q96RU2)
T4 sequence (whole entry): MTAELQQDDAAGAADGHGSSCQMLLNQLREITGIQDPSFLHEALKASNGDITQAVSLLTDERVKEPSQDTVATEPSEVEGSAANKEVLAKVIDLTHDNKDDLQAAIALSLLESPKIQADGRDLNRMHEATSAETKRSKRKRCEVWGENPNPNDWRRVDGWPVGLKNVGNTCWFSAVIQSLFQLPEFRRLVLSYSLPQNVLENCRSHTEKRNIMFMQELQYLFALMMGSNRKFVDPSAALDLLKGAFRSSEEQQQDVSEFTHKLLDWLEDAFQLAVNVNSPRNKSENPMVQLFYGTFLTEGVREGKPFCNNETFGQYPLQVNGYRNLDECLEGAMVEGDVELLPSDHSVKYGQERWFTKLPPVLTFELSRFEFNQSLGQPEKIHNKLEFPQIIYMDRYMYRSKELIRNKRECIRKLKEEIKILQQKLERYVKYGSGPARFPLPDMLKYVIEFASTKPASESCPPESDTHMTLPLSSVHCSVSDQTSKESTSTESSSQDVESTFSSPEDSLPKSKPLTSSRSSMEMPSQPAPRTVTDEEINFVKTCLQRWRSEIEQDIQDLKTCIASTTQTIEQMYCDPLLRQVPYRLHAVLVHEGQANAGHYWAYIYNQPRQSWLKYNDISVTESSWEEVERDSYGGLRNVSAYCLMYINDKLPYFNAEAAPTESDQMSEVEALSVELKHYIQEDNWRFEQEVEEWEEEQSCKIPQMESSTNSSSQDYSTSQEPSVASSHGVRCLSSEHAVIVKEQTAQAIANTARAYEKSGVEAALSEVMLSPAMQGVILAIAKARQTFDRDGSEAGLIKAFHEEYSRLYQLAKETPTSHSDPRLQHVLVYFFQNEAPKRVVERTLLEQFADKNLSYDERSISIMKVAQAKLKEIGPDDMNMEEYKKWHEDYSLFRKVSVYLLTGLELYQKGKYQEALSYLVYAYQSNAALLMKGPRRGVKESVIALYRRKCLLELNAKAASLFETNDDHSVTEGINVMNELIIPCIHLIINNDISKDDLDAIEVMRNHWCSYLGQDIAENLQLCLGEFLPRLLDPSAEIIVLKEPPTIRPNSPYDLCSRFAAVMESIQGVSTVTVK
Procedure, shortened: as §1

Measured: log2 ratio of Biotin-Ahx-Ub-VS probe labelling

Chain of USP24 (Q9UPU5 whole entry): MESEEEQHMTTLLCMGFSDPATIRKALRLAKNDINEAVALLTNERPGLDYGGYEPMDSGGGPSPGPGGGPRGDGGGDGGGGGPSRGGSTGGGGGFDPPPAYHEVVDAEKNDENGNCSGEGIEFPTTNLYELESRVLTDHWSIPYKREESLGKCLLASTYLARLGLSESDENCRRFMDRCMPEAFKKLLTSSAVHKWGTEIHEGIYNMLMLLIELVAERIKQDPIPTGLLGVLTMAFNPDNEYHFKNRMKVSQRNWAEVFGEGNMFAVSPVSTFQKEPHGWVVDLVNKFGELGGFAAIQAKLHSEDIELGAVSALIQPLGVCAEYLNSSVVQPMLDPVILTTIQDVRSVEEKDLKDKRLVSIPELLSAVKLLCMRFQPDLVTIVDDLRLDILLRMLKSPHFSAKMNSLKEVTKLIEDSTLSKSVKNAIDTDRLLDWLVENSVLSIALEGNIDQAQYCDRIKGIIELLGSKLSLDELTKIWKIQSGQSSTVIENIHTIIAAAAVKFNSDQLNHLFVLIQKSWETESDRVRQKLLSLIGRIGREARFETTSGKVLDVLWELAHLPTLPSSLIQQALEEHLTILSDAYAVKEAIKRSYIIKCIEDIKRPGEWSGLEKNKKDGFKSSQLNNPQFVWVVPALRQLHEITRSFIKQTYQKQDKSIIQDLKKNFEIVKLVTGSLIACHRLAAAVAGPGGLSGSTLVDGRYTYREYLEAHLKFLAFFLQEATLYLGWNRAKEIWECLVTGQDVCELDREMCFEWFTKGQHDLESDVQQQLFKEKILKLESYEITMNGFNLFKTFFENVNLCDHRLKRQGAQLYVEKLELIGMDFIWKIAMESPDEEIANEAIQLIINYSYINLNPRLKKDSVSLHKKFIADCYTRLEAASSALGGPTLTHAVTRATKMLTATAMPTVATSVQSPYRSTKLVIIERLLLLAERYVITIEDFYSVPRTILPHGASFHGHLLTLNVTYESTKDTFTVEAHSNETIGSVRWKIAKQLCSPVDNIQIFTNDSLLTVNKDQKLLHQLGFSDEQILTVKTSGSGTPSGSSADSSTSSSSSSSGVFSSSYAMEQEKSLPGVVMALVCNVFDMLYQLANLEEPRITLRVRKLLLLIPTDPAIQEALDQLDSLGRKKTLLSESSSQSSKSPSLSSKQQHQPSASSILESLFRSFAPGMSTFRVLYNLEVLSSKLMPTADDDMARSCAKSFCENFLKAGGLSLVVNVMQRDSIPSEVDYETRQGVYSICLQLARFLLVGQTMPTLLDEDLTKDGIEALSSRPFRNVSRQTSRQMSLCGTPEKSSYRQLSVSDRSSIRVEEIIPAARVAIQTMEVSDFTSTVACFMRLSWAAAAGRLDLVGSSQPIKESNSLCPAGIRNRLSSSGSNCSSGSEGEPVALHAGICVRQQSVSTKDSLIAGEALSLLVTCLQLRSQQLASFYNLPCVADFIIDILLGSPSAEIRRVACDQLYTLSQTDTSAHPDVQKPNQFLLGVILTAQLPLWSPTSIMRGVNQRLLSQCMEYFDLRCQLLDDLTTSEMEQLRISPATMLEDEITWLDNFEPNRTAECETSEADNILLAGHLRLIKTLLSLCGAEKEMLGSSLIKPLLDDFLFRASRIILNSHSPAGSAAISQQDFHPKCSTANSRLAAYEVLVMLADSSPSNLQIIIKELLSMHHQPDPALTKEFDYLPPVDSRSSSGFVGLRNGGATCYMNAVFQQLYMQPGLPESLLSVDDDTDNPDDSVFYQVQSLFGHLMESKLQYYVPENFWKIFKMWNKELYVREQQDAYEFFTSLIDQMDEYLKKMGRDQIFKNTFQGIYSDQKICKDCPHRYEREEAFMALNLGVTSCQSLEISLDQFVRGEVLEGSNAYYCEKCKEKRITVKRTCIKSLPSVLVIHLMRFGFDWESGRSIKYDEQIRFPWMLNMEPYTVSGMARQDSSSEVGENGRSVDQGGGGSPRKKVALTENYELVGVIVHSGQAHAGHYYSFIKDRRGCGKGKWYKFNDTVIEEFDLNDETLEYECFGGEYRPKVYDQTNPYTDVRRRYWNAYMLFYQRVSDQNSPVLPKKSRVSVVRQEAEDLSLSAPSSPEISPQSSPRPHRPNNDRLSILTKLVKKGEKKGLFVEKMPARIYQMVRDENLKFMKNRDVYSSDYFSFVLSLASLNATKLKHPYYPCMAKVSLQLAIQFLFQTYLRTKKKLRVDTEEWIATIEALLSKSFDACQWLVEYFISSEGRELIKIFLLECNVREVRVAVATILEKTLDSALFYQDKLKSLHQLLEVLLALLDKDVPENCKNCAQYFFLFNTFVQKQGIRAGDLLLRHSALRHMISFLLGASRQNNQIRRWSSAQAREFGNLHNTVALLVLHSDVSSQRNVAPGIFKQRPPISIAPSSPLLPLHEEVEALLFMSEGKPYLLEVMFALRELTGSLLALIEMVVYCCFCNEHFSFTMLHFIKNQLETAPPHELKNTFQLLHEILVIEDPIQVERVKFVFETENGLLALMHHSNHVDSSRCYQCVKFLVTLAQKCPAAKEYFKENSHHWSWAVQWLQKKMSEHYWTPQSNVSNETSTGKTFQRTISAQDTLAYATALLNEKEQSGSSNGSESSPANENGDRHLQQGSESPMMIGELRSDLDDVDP

CS(=O)(=O)c1ccc(CNC(=O)CCl)cc1
inactive: USP19 -0.123 | USP22 -0.163 | USP24 -0.159 | USP25 -0.385 | USP28 -0.583
